Source: PubChem
NSD2 HMT inh = NSD2 (human) methyltransferase inhibition; AID 743445; inhibition, % at 12.5 µM; O96028; NSD2 peptide methylation, AlphaScreen, 120 min; 0.54% of 310,000 active; in the data active = inhibition above about 50%
PAX8 reporter = PAX8 transcriptional activity inhibition; RMG-I TPO-luciferase reporter, SteadyGlo, 24 h; inhibition, % at 12.6 µM; 1.2% of 360,000 active;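 active = mean replicate inhibition at least 60% with every replicate also reaching 60%; inconclusive = only one of the two criteria is met; inactive = mean below 60% and not all replicates reaching 60%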;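 note: luciferase light reporting Pax8 driven TPO promoter activity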
HIV Env fusion = blocks HIV Env-driven cell-cell fusion; HeLa-JRFL Env/CEM21 cell fusion, luciferase; inhibition, % at 12.3 µM; 1.1% of 360,000 active; AID 651610;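 active = mean replicate inhibition score of at least 50 and every replicate individually at or above 50; inconclusive = only one of the two criteria met; inactive = mean below 50 and not all replicates reaching 50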
LMP1 NFkB inh = Epstein-Barr LMP1 NF-kappaB reporter inhibition; LMP1-induced NF-kappaB luciferase reporter cells, luminescence; inhibition, % at 12.5 µM; 0.69% of 350,000 active; AID 504558; in the data active = inhibition above about 41%; inconclusive = no clear call, values can overlap the other calls
N-glyco inh = N-linked glycosylation inhibition. D54 ERlucT glycosylation luciferase reporter, 24 h; percent of 100 nM tunicamycin response. reporter increase, % at 12.5 µM. 0.23% of 360,000 active. AID 588692;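 active = mean luciferase reporter signal, scaled so untreated is 0 and the glycosylation-blocking control 100, at or above a set limit in every replicate; inconclusive = mean reaches the limit but not every replicate does; inactive = mean below the limit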;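 note: luciferase carries N-glycosylation sites so blocking glycosylation raises the light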
Shn3 3UTR inh = reduces Shn3 3'UTR luciferase signal in osteoblasts | 0.52% of 360,000 active | inhibition, % at 12.5 µM | AID 588674 | Clone20 osteoblast Shn3 3'UTR firefly luciferase, 24 h;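 active = mean inhibition of at least 75% with every replicate also reaching 75%; inconclusive = mean inhibition at least 75% but some replicate below; inactive = mean inhibition below 75%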
A number is an active result; n = inactive; u = inconclusive; x = no result shown; ! = a repeat was not active; [ ] = remark or other dose. Rows were chosen to be rich in hits. Some 2.8% of all compounds tested hit in one or more screens of this group.

SMILES	NSD2 HMT inh	PAX8 reporter	HIV Env fusion	LMP1 NFkB inh	N-glyco inh	Shn3 3UTR inh
Cc1ccc2nc(-c3ccncc3)c(Nc3ccccc3)n2c1	n	65.2	x	n	n	n
Cc1ccnc2ccc(SC(F)(F)F)cc12	n	87	n	n	n	n
OC[C@H]1O[C@@H](n2cnc3c(NCc4ccco4)ncnc32)[C@H](O)[C@@H]1O	x	99.9	n	n	n	n
C[C@H]1CCCCO[C@@H](CN(C)S(=O)(=O)c2ccccc2)[C@@H](C)CN([C@@H](C)CO)C(=O)c2cc(NC(=O)Nc3ccc(C(F)(F)F)cc3)ccc2O1	x	75.8	n	x	x	x
Cc1nn(Cc2ccc(Cl)cc2)c(C)c1NC(=O)c1cc(-c2ccc3c(c2)OCO3)on1	n	x	n	n	n	n
COc1ccc(NC(=O)Nc2ccc3c(c2)[C@H]2C[C@@H](CC(=O)NC4CCCC4)O[C@@H](CO)[C@H]2O3)cc1	x	n	n	x	x	x
CCc1ccc2[nH]c3nc(N/N=C/c4ccc(O)cc4O)nnc3c2c1	n	105	n	n	n	n
C[C@@H]1CN([C@H](C)CO)S(=O)(=O)c2ccc(C3=CCCC3)cc2O[C@@H]1CN(C)C(=O)CN(C)C	x	x	n	x	x	x
C[C@@H]1CCCCO[C@H](CN(C)S(C)(=O)=O)[C@@H](C)CN([C@H](C)CO)C(=O)c2cc(NC(=O)CCC(F)(F)F)ccc2O1	x	n	n	x	x	x
COc1ccc(S(=O)(=O)Nc2ccc3c(c2)C(=O)N([C@H](C)CO)C[C@@H](C)[C@@H](CN(C)Cc2ccc4c(c2)OCO4)OCCCC[C@@H](C)O3)cc1	x	n	n	x	x	x
Cc1sc2ncnc(N3CCC(C(=O)N(C)CC(=O)Nc4ccccc4Cl)CC3)c2c1C	n	n	n	n	n	n
COCc1[nH]nc2c1C(c1ccc(OC)c(OC)c1)C(C#N)=C(N)O2 (stereo not drawn)	n	x	x	n	n	n
C[C@H](CO)N1C[C@H](C)[C@H](CN(C)S(=O)(=O)c2ccccc2F)Oc2ncc(/C=C/c3ccccc3)cc2C1=O	x	n	71[16.7 µM]	x	x	x
C[C@H](CO)N1C[C@H](C)[C@@H](CN(C)Cc2cccnc2)OCc2ccccc2-c2c(n(C)c3ccccc23)C1=O	x	n	n	x	x	x
Cc1ccc(N2CCCCn3c2nc2c3c(=O)n(CC(=O)O)c(=O)n2C)cc1	n	x	x	56	n	n
O=C(N[C@@H]1CC[C@H](CCNS(=O)(=O)c2ccc(F)cc2)O[C@@H]1CO)c1cnccn1	x	n	n	x	x	x
C[C@H]1CCCCO[C@H](CN(C)C(=O)C2CCCCC2)[C@@H](C)CN([C@@H](C)CO)C(=O)c2cc(NC(=O)Nc3ccc(F)cc3)ccc2O1	x	84.6	n	x	x	x
CC1(Cc2ccc(Cl)cc2)C(=O)Nc2ccc(-c3ccc(F)c(Cl)c3)cc21 (stereo not drawn)	n	n	n	x	n	n
Cn1c2ccccc2c(=O)c2cc(C#Cc3cccc(N)c3)ccc21	x	x	x	52	n	n
C/C=C/c1cnc2c(c1)C(=O)N([C@H](C)CO)C[C@@H](C)[C@@H](CN(C)Cc1ccc3c(c1)OCO3)O2	x	n	n	x	x	x
C[C@H](CO)N1C[C@H](C)[C@H](CN(C)S(=O)(=O)c2ccc(F)cc2)Oc2ccc(NC(=O)Nc3ccc(F)cc3)cc2CC1=O	x	x	n	x	x	x
CCc1nc2c(OCc3ccc(C(F)(F)F)cc3)cccn2c1N(C)C(=O)c1ccc(C)cc1	n	n	57	x	n	n
Cc1ccc(-n2nnc(-c3nccs3)n2)cc1	x	n	n	58	n	n
O=C(Nc1cc(Cl)ccc1-n1cncn1)c1cc(F)cc(F)c1	n	n	x	n	n	n
O=C1CC(Sc2nnc(-c3ccccc3O)o2)C(=O)N1c1ccccc1 (stereo not drawn)	x	x	x	n	n	92.7
SMILES	NSD2 HMT inh	PAX8 reporter	HIV Env fusion	LMP1 NFkB inh	N-glyco inh	Shn3 3UTR inh
Nc1cc2ccncc2c2ccccc12	n	n	62.1	55.8	n	n
Cc1nc(SCC(=O)Nc2cccc(Cl)c2)n[nH]1	n	x	x	n	n	n
C[C@H](CO)N1C[C@H](C)[C@@H](CN(C)Cc2ccncc2)OCCCC[C@H](C)Oc2ccc(NC(=O)Nc3ccc(C(F)(F)F)cc3)cc2C1=O	x	n	n	x	x	x
Cc1ccc(-c2ccc([C@H]3[C@H](CO)N4CCCCN(S(=O)(=O)c5cccc(C)c5)C[C@@H]34)cc2)cc1	x	87.2	x	x	x	x
Cc1nc2ncnn2c(N2CCN(c3cccc(C(F)(F)F)c3)CC2)c1C	n	x	60	n	n	n
N#Cc1c(Cl)nsc1NC(=O)c1ccccc1	n	n	59.9	n	n	n
CCc1cnc(N2[C@H](C#N)[C@@H](c3ccc(C#CC(C)C)cc3)[C@@H]2CO)s1	x	n	x	x	x	x
